# Measurements as given in PubChem BioAssay AID1851 (National Center for Advancing Translational Sciences (NCATS), 2009).
# Among all 16,000 compounds or so, about 5,700 (36%) were called active. Not shown: some 24% with an inconclusive outcome. Calls follow the shape of the dose curve; as a rule, active = well fitted curve in the direction sought with a large enough effect; inconclusive = small, poorly fitted or top-dose-only effect, or effect the other way; inactive = no such curve, though single readings can be large or run the other way. This is one part of the list.
# Biological target: Cytochrome P450 1A2 (Homo sapiens) (UniProt P05177)
# Test: Cytochrome panel assay with activity outcomes
# Settings: recombinant CYP, pro-luciferin dealkylation, luminescence, p450-cyp1a2; series mostly up to 57.1 µM; activity, negative = inhibition: at the top concentration
# % is scaled to controls: 0 for no effect and ±100 for the full control effect.
# Cytochrome P450 1A2 (Homo sapiens), sequence (P05177 whole entry, looked up): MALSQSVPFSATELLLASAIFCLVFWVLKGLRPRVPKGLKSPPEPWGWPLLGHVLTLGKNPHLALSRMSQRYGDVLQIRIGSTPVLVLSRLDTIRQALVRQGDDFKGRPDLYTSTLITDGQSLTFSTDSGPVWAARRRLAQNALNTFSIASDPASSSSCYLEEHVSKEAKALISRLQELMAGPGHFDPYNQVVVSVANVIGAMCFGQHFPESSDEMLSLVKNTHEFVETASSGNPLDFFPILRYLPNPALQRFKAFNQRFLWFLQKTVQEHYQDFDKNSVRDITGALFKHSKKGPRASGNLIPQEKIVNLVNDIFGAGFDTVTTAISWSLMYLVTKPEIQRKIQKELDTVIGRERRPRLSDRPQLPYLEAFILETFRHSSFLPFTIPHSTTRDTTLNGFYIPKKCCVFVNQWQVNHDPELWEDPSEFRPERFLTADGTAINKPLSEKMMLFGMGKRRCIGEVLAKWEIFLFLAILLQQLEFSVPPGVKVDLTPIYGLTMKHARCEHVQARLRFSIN
Structure (SMILES),"activity, negative = inhibition",AC50
CCc1nnc(NC(=O)CCC(=O)NCc2ccccc2OC)s1,11% (inactive),
COc1ccc2[nH]cc(CCNc3ccnc(-c4c(C)noc4C)n3)c2c1,,2 µM (active)
CCOc1ccc(N2C(=O)/C(=C/c3cccs3)N(CC(=O)OC)C2=S)cc1,-12.2% (inactive),
Cc1ccc(C)c(NC(=O)Cn2nnc(C(=O)Nc3c(C)cccc3C)c2N)c1,-4.32% (inactive),
O=c1c(-c2cccs2)nc2cnc(N3CCNCC3)nc2n1-c1ccccc1,,2.51 µM (active)
CCOC(=O)c1c(C)nc2sc3c(=O)n(-c4ccc(OC)cc4)nnc3c2c1-c1ccc(OC)cc1,10.4% (inactive),
COc1ccc(Oc2ncc3nc(-c4cn(C)c5ccccc45)c(=O)n(C)c3n2)cc1,-15.1% (inactive),
Cn1c(=O)c(-c2ccc(Cl)cc2)nc2cnc(OCc3ccccc3)nc21,,0.794 µM (active)
CCOC(=O)N1CCC(NC(=O)C2CCN(S(=O)(=O)N3CCCC3)CC2)CC1,10.4% (inactive),
CCCCNC(=O)C1C2C=CC3(CN(Cc4ccccc4Cl)C(=O)C13)O2 (stereo unspecified),-27% (inactive),
O=C(O)c1c2ccccc2cc2ccccc12,,0.2 µM (active)
CN(C)c1ncc2nc(-c3cccs3)c(=O)n(-c3ccccc3)c2n1,,31.6 µM (active)
CCc1ccc(C2=Nn3c(nnc3-c3cccs3)SC2)cc1,,3.55 µM (active)
COc1ccc(C=O)cc1COc1ccc(C)cc1[N+](=O)[O-],,1.12 µM (active)
CN(CCCNC(=O)c1ccc(/C=N/O)nc1)CCCN(C)Cc1ccccc1,2.39% (inactive),
CC(C)(C)NC(=O)C(=O)NNC(=O)c1ccccc1,4.42% (inactive),
C[C@H](NCCc1ccc(O)cc1)[C@@H](O)c1ccc(O)cc1,,inactive
O=C(COc1ccccc1)Nc1cc(C(F)(F)F)ccc1N1CCCC1,,2 µM (active)
CCn1c(-c2ccoc2C)n[nH]c1=S,,22.4 µM (active)
COc1cc([C@@H](O)CO)ccc1OS(=O)(=O)O,-0.471% (inactive),
COC(=O)C1Cc2c([nH]c3ccccc23)CN1 (stereo unspecified),,0.398 µM (active)
COc1ccc(CC(=O)Nc2ccc(-c3nnc(-c4ccccc4)o3)cc2)cc1,-1.05% (inactive),
COc1ccc(Oc2ncc3ncc(=O)n(C[C@H]4CCCO4)c3n2)cc1,,6.31 µM (active)

Structure (SMILES),"activity, negative = inhibition",AC50
CN1CCN(c2ncc3ncc(=O)n(-c4ccccc4)c3n2)CC1,,2.51 µM (active)
CN1CCC(N(C)C(=O)CCc2nc3ccccc3c(=O)[nH]2)CC1,-10.8% (inactive),
COc1ccc(CN(CCC#N)C(=S)NC(=O)c2ccccc2)cc1,,5.01 µM (active)
CN(C)c1ccc(-c2nccc(NCc3ccccc3)n2)cc1,,1.26 µM (active)
O=C(NOC(=O)c1cc(Br)ccc1Cl)c1cccs1,-19.8% (inactive),
C[C@@H](CNC(N)=O)NC(N)=O,-12.2% [at 11.4 µM] (inactive),
CCOC(=O)C1CCCN(C(=O)/C=C/c2cccc([N+](=O)[O-])c2)C1 (stereo unspecified),,11.2 µM (active)
CC1CN(C(NC(=O)C(C)(C)C)C(Cl)(Cl)Cl)CC(C)O1 (stereo unspecified),9.97% (inactive),
FC(F)(F)c1cc(-c2ccco2)nc(NCc2cccs2)n1,,0.158 µM (active)
CCCNC(=S)Nc1ccc(Br)cc1,,7.08 µM (active)
O=c1oc(-c2cccs2)nc2ccc(Br)cc12,,2.51 µM (active)
CSc1ccc2c(c1)[C@H](N1CCN(C)CC1)Cc1ccccc1S2,,31.6 µM (active)
NCCS,-3.38% (inactive),
Cc1ccnc2nc(C(=O)OCC(=O)Nc3ccc4c(c3)OC(F)(F)O4)nn12,,8.91 µM (active)
Cn1ncc2c(Nc3cccc(C(=O)O)c3)ncnc21,-28% (inactive),
O=C1C(SCCO)=C(SCCO)C(=O)c2ccccc21,,0.631 µM (active)
CC1(C)CCC(NC(=O)[C@H](N)CCC(=O)O)CC1,-0.149% (inactive),
COc1ccc(-c2coc3cc4oc(=O)cc(C)c4cc23)cc1F,,2 µM (active)
CC(C)(C)NS(=O)(=O)c1ccc(NS(=O)(=O)c2ccc(F)cc2)cc1,8.66% (inactive),
CC1(C)OC[C@@H]2O[C@H](n3cnc4c(N)nc(Cl)nc43)[C@@H](OS(C)(=O)=O)[C@@H]2O1,-14.5% [at 2.29 µM] (inactive),
NC(=O)CNC(=O)[C@@H]1CC2(CC(c3ccc(Cl)cc3)=NO2)CN1C(=O)c1ccccc1 (stereo partly specified),11.7% (inactive),
CCN1C(=O)[C@H]2[C@H]3[C@H](O)[C@H](O)C/C(=N/OC)[C@@H]3CC[C@@H]2C1=O,-3.89% [at 11.4 µM] (inactive),
CCCn1nc2cc(C(=O)NCCCCc3ccccc3)ccc2c1OCC,-8.93% (inactive),
